Hits are enriched below; roughly 2.9% of the tested compounds scored in any of these assays.
PLCb3 inh: blocks human PLC-beta3 enzyme activity. Purified PLC-beta3, fluorogenic substrate, fluorescence. inhibition, % at 12.2 µM. Q01970. 370,000 tested, 0.18% active; in the data active = inhibition above about 11%;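 note: 0% = median of compound wells on plate and 100% = full blocker control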
ADAM17 inh: inhibitors of human ADAM17 | inhibition, % at 6.95 µM | 370,000 tested, 0.83% active | recombinant ADAM17, EDANS/DABCYL FRET peptide cleavage | P78536 | AID 720648;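 active = inhibition above the mean of compounds lying between control limits plus 3 SD, set per campaign, cut at about 8.5% in these data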;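 note: 0% = DMSO-only wells as the low control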
KLK7 zymogen act: proKLK7 (human) activation, primary screen; 370,000 tested, 0.9% active; purified proKLK7, EDANS-DABCYL substrate fluorescence; 100% is mature enzyme control, 0% vehicle; activation, % at 7 µM; P49862; AID 652039;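 active = activation above the mean of all tested compounds plus 3 SD, computed per campaign excluding outliers beyond control limits, cut at about 13% in these data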
ADAM10 inh: inhibitors of human ADAM10. O14672. recombinant ADAM10, EDANS/DABCYL FRET peptide cleavage, 3 h. inhibition, % at 7 µM. 370,000 tested, 0.62% active. AID 720582;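 active = inhibition above a per-campaign cutoff equal to the mean of compounds falling between control-based bounds plus 3 SD, cut at about 20% in these data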;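 note: 0% = DMSO wells while the 100% control is not disclosed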
PLC-gamma1 inh: blocks human PLC-gamma1 enzyme activity. purified PLC-gamma1, fluorogenic substrate, fluorescence. 370,000 tested, 0.84% active. AID 720700. inhibition, % at 12.2 µM. P19174; in the data active = inhibition above about 9.5%
KLK7 act conf: proKLK7 activation, confirmation. shares compounds with KLK7 zymogen act. purified proKLK7, EDANS-DABCYL substrate fluorescence; scaled: vehicle 0, mature enzyme 100. activation, % at 7 µM. 3,200 tested, 68% active. AID 686949;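 active = activation, as change over the incubation, above the mean of all tested compounds plus 3 SD, cut at about 13% in these data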
EDANS-DABCYL int: fluorescence interference counter-screen for KLK7 activators. EDANS-DABCYL substrate fluorescence interference, no enzyme, 4 h; solvent 0%, active enzyme control 100%. activation, % at 7 µM. AID 686952. shares compounds with KLK7 zymogen act. 3,200 tested, 80% active;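 active = activation above the all-compound mean plus 3 SD, ignoring values outside control-based bounds, cut at about 4.8% in these data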;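 note: value is the 4 h activation minus the activation read at time zero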
EDANS interf: optically interferes with EDANS-DABCYL fluorescence, kallikrein-7 activator counter-screen; EC50, µM; shares compounds with KLK7 zymogen act; EDANS-DABCYL peptide fluorescence interference, no enzyme; 250 tested, 20% active;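 active = compounds that raise the fluorescence signal in this interference counterscreen, with EC50 at or below 10 µM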;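 note: intact quenched peptide substrate alone read at 355 nm excitation and 520 nm emission; signal is fluorescence gain from T0 to T4 after four hours at room temperature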
An asterisk follows results filed as active; i = inactive; . = no result shown; ! = a repeat was not active.

SMILES	PLCb3 inh	ADAM17 inh	KLK7 zymogen act	ADAM10 inh	PLC-gamma1 inh	KLK7 act conf	EDANS-DABCYL int	others
NC(=O)[C@@H]1CCCN1C(=O)[C@H](CCc1ccccc1)NC(=O)[C@H]1O[C@@H](n2cnc3c(N)ncnc32)[C@H](O)[C@@H]1O	2	-6	0	-6	2	.	.
COC(=O)c1ccc2c(c1)C(C)(C)C(/C=C/c1ccc(O)cc1)=[N+]2C	i	-42	25*	-56	-394	0	2
O=C(Cc1ccc([N+](=O)[O-])cc1)NCc1ccccc1Cl	1	4	40*	4	4	-1	-1
CCCN1CCCCC(NC(=O)c2ccc3ccccc3c2)C1=O (stereo not drawn)	-2	-3	0	-2	0	.	.
Cc1cc2[nH]c(=O)c(=O)[nH]c2cc1S(=O)(=O)NCc1ccccc1	-374	-188	23*	i	-244	4	6.0*
Cc1nc2nc(-c3ccc(Cl)cc3)cn2nc1C	i	-252	53*	i	i	75*	79*
COc1ccc(NC(=O)CCN2C(=O)c3ccccc3C2=O)c(OC)c1	-2	-2	0	-6	0	.	.
CCc1ccc(-c2cc(C(=O)NN3CCOCC3)c3ccccc3n2)s1	i	i	49*	i	i	79*	68*
Cc1ccc(S(=O)(=O)Nc2nc(C)c(NC(=O)Nc3ccc(Cl)cc3Cl)s2)cc1	-7	-2	0	2	-3	.	.
O=C(CNc1cccc(C(F)(F)F)c1)Nc1cccc(S(=O)(=O)N2CCCC2)c1	-6	6	1	8	-2	.	.
Cc1cc(C)n2cc(CSCc3ccccc3)nc2n1	-351	-357	14*	i	-272	25*	21*	EDANS interf=>70
COc1cc(NC(=O)c2c(-c3ccccc3Cl)noc2C)c2ncccc2c1	-4	-1	0	7	0	.	.
Nc1ccc2nc(-c3ccccn3)[nH]c2c1	-210	-9	-1	-20	-181	.	.
CCN(CC)CCN(C)C(=O)c1[nH]c(C(F)(F)F)nc1-c1ccccc1	0	2	0	-16	0	.	.
COc1ccc(Cn2ccc3ccc(-c4ccc5ccn(Cc6ccccc6F)c5c4)cc32)cc1	-124	-28	-2	-97	-91	.	.
CCCCC[C@@H](C)N1C[C@H](COCc2ccccc2)Oc2cc(N3CCC[C@H]3COC)ccc2S1(=O)=O	-3	-5	0	-7	0	.	.
CCCn1nc2cc(C(=O)NCc3ccc4c(c3)OCO4)ccc2c1OCC	i	-237	-5	i	-324	.	.
O=C(COc1ccccc1Cl)N1CCN(c2ccc([N+](=O)[O-])c(N3CCCCC3)c2)CC1	4	-1	0	-2	4	.	.
O=C(COc1ccc(S(=O)(=O)N2CCOCC2)cc1)NC1CCCC1	1	-5	-1	-5	6	.	.
C[C@H](CO)N1C[C@H](C)[C@H](CN(C)Cc2cncnc2)Oc2ncc(C#CC3(O)CCCC3)cc2C1=O	1	-3	0	-4	-4	.	.
CCNS(=O)(=O)c1ccc2c3c(cccc13)C(=O)N2	i	-441	86*	i	i	68*	82*
O=C(CN1CCN(Cc2ccccc2)CC1)N/N=C\c1c2ccccc2cc2ccccc12	-25	2	0	1	-20	.	.
CC1=C(C(=O)OCC2CCCO2)C(c2ccccc2)NC(=O)N1 (stereo not drawn)	2	-1	0	-5	-1	.	.
COCC(=O)NCC1CCN(C(=O)C(=O)c2cccs2)CC1	4	-2	0	1	1	.	.
O=C(NC1CC1)c1ccc(-c2cnc3cccnn23)cc1	i	i	77*	i	i	83*	79*
SMILES	PLCb3 inh	ADAM17 inh	KLK7 zymogen act	ADAM10 inh	PLC-gamma1 inh	KLK7 act conf	EDANS-DABCYL int	others
COCCNC(=O)Cc1c(C)c2c(cc(C)c3c(C)coc32)oc1=O	-322	-100	16*	-235	-226	-15	-58
CCOC(=O)[C@]12CCCC3=C1N(CCC3)C(=O)[C@@H](CC(=O)NCCCN1CCCC1=O)C2	3	0	0	2	2	.	.
COc1cc2c(cc1OC)C(c1cccs1)N(C(=O)C(C)C)CC2 (stereo not drawn)	1	-3	0	4	-1	.	.
CCC1S/C(=N/N=C/c2ccco2)N(c2ccc(F)cc2)C1=O (stereo not drawn)	3	-1	0	8	3	.	.
COc1cc2c(cc1OC)C(CSc1ccccc1C(=O)O)=NC(C)(C)C2	-93	-37	14*	-107	-77	6	5.2*
C[C@H](O)[C@@H]1CN2CCc3c([nH]c4ccccc34)[C@@H]2C[C@@H]1N(C)C(=S)NCCc1ccccc1	i	-169	39*	i	i	4	3
COCCN1C(=O)CN(S(C)(=O)=O)CC1(C)C(=O)NC(C)C (stereo not drawn)	-2	-3	0	-18	-2	.	.
CC1CC(C)CN(CCCNC(=O)c2cc3c(s2)-c2ccccc2OC3)C1 (stereo not drawn)	i	i	44*	i	i	-37	-60
Cc1cccc2c1-c1sc(C(=O)NCCCN3CCCC(C)C3)cc1CO2 (stereo not drawn)	i	i	48*	i	i	62*	70*
CC(=O)Nc1ccc(NC(=O)c2cc(S(=O)(=O)N3CCCCC3)ccc2C)cc1	7	-2	1	-16	-2	.	.
Cc1ccc(NC(=S)N2CCC(c3ccccc3)C2)c(Cl)c1 (stereo not drawn)	-3	-2	0	9	1	.	.
CCOC(=O)c1cc2ccc(OC(=O)c3ccco3)cc2oc1=O	i	i	101*	i	i	668*	659*
COc1ccc(-c2ccc(C3C(C#N)=C(N)Oc4n[nH]c(C)c43)o2)cc1 (stereo not drawn)	-229	-12	14*	-58	-161	9	9.0*
CC1(Oc2cccc(F)c2)CCN(Cc2ccc(-c3ccccn3)cc2)C1 (stereo not drawn)	5	1	0	-5	3	.	.
Nc1ccc(-c2nc3ccc(N)cc3s2)cc1	i	i	61*	i	i	67*	70*
CCN1C(=O)c2cccc3c(S(=O)(=O)N(C)C)ccc1c23	i	-288	65*	i	i	73*	75*
CCN1CCN(C(=O)c2cc(S(=O)(=O)N3CCCCC3)ccc2Cl)CC1	-7	-5	0	-4	-4	.	.

Compound activity: PubChem, The Scripps Research Institute Molecular Screening Center
